Screening results as filed in PubChem.
Shown are actives, neighbours in structure and some others; about 19% of the full set was active somewhere.
DT40 TDP1 CPT = qHTS for Inhibitors of human tyrosyl-DNA phosphodiesterase 1 (TDP1): qHTS in cells in presence of CPT; chicken DT40 Tdp1-/-;hTDP1 cells + 20 nM CPT, ATP luminescence, 48 h; 420,000 compounds, 12% hits; AID 686979, 2013; Potency, µM (highest dose often 46.2 µM), for inactives: at the highest dose activity change, negative = growth inhibition, most hits filed as inhibitors; further: potency means the concentration at half of the fitted maximal effect; on the % scale 0 is the no-effect control and ±100 the full control effect; nearly all actives have a fitted effect of over 55% in size
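Chicken DT40 Tdp1-/- cells complemented with human TDP1, 400 cells/well, exposed to compounds plus 20 nM camptothecin for at least 48 h at 37 C; viability read as ATP content by CellTiter-Glo luminescence.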
IL1B secr inh = qHTS for Inhibitors of Inflammasome Signaling: IL-1-beta AlphaLISA Primary Screen; THP-1 LPS/ATP IL-1B secretion, AlphaLISA, 16 h; hits give low values; activity change, % at 57.5 µM; 360,000 compounds, 4.7% hits; AID 743279, 2014; in the data active means activity change below about -50%; inconclusive means mostly about -30% to -49%; further: on the % scale 0 is the no-effect control and ±100 the full control effect
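THP-1 cells pretreated 1 hr with compounds (up to 57.5 uM final), then stimulated with LPS (250 ng/mL final) plus ATP (1.25 mM final); secreted IL-1B measured by AlphaLISA after 16 hr, decreased signal indicating inhibition.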
TDP1 cell noCPT = qHTS for Inhibitors of human tyrosyl-DNA phosphodiesterase 1 (TDP1): qHTS in cells in absence of CPT; DT40 Tdp1-/- hTDP1 cells, no CPT, ATP luminescence, 48 h; Potency, µM (titrated, usually from 46.2 µM), for the others: at the top dose activity change, negative = growth inhibition, hits mostly inhibitors; 420,000 compounds, 15% hits; further: potency means the concentration at half of the fitted maximal effect; on the % scale 0 is the no-effect control and ±100 the full control effect; nearly all actives have a fitted effect of over 55% in size
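No-CPT arm: Tdp1-/-;hTDP1 DT40 cells (400/well) plus compounds, incubated ≥48 hr at 37 °C. Readout CellTiter-Glo luminescence.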
HepG2 tox = qHTS for Inhibitors of TGF-b: Cytotox Counterscreen; Potency, µM (highest dose often 46.1 µM), inactives show at the highest dose activity change, negative = cytotoxicity, most hits filed as cytotoxic; HepG2 CAGA-GFP viability, ATP luminescence, 18 h; 410,000 compounds, 0.76% hits; further: potency means the concentration at half of the fitted maximal effect
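CellTiter-Glo luminescence gave cytotoxicity after 18 hours at 37 degrees C. The cells were HepG2 CAGA-GFP in 1% FBS DMEM, stimulated with 500 pg/mL TGF-beta after compound addition. %Activity was normalised to no-cell wells (complete cell-killing) and DMSO (no toxicity), and curves were fitted and classified.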
TGFb SMAD3 inh = qHTS for Inhibitors of TGF-b | HepG2 CAGA-GFP TGF-b/SMAD3 reporter, GFP fluorescence, 18 h; TGF-beta stimulated, 500 pg/mL final | Potency, µM (doses to about 46.1 µM), inactives show top-dose activity, negative = inhibition, most hits filed as inhibitors | 410,000 compounds, 1.2% hits | AID 588855, 2011; further: potency means the concentration at half of the fitted maximal effect; on the % scale 0 is the no-effect control and ±100 the full control effect; nearly all actives have a fitted effect of over 65% in size
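First, reporter cells (HEPG2 CAGA-GFP) rested 2 h at 37 degrees C. Next, compounds were pinned in and TGF-beta added to 500 pg/mL final. After 18 h, GFP was imaged per cell and summed per well.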
TDP1 block = qHTS Assay for Inhibitors of Tyrosyl-DNA Phosphodiesterase (TDP1); Tyrosyl-DNA phosphodiesterase 1 (Homo sapiens), Q9NUW8; recombinant TDP1, AlphaScreen DNA substrate cleavage; Potency, µM (doses to about 130 µM), inactives show at the top dose activity change, negative = inhibition, hits mostly inhibitors; 350,000 compounds, 0.28% hits; AID 485290, 2010; further: potency means the concentration at half of the fitted maximal effect; on the % scale 0 is the no-effect control and ±100 the full control effect; nearly all actives have a fitted effect of over 40% in size
Target sequence (Q9NUW8 whole entry, looked up): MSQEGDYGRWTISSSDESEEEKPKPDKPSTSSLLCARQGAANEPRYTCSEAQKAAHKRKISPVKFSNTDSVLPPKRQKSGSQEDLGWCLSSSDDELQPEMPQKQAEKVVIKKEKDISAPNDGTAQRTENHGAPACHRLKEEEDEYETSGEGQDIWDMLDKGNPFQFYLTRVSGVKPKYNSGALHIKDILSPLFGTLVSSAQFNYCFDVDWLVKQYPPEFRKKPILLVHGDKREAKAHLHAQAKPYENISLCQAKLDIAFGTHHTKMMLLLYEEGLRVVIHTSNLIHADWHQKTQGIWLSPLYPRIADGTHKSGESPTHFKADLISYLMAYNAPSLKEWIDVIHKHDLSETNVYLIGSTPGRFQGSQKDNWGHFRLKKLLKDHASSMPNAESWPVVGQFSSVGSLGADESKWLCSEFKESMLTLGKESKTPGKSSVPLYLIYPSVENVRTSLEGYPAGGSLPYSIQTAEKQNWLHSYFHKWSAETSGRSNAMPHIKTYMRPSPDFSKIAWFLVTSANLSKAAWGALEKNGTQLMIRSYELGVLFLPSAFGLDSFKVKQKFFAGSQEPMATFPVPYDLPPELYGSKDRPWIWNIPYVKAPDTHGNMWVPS
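Compounds were preincubated with Tdp1 (1 nM final) for 15 min at room temperature before substrate (15 nM final) started a 5 min reaction; beads (10 ug/ml final) were then added for 10 min before AlphaScreen detection.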
* hit, by the source's call; ? = inconclusive; / = no result shown; [ ] = remark or other dose. Unless noted, the call rests on the fitted dose curve; in most records, active means well fitted curve in the direction sought with a large enough effect; inconclusive means small, poorly fitted or top-dose-only effect, or another doubt; inactive means no such curve, though single readings can be large; an effect the other way counts as inactive or inconclusive.

SMILES	DT40 TDP1 CPT	IL1B secr inh	TDP1 cell noCPT	HepG2 tox	TGFb SMAD3 inh	TDP1 block
CC(C)OC(=O)c1ccc(NC(=O)CSc2nc(-c3cccs3)cc(C(F)(F)F)n2)cc1	16.4µM*	/	29.1µM*	-33.4%	?	0.0%
Cc1ccc(-c2cn(-c3ccccc3)c3[n+]2CCCS3)cc1	0.651µM*	-63.3*	0.366µM*	-6.6%	?	1.0%
O=C(N/N=C/C(Cl)=C/c1ccccc1)c1ccc2c(c1)OCO2	?	-16.1	20.6µM*	-54.2%	7.9%	/
CCCN(C)C1CN(Cc2cn(Cc3cccc(C(F)(F)F)c3)nn2)S(=O)(=O)C1 (centres undefined)	-11.8%	2.8	-12.6%	/	/	/
Cc1cc(F)ccc1NC(=O)c1sc2nc(-c3cccs3)ccc2c1N	?	/	?	-44.2%	-40.6%	/
Cn1cc(S(C)=O)c(=O)c2ccc(F)cc21 (centres undefined)	0.4%	/	-0.9%	/	/	/
COC(=O)C[C@H]1C[C@H]2c3cc(NC(=O)Nc4ccc(C(F)(F)F)cc4)ccc3O[C@H]2[C@@H](CO)O1	?	-4.3	25.9µM*	-39.6%	3.9%	/
CC(CCc1ccccc1)NC(=O)Cn1ncc2c3ccccc3n(Cc3ccc(F)cc3)c2c1=O (centres undefined)	?	/	?	-1.7%	-6.2%	2.5%
C[C@H](CO)N1C[C@H](C)[C@@H](CN(C)C(=O)Nc2ccccc2)Oc2ccc(NC(=O)Nc3ccc4c(c3)OCO4)cc2C1=O	-0.1%	-1.9	-12.0%	-4.7%	7.8%	2.6%
Cc1cc(C(=O)COC(=O)c2ccc(F)cc2F)c(C)n1C1CC1	-16.8%	-7.9	-2.0%	4.4%	0.0%	7.3%
COc1ccc(CCN2C(=O)C3C4CC(C5C(C(=O)NN)=NOC45)C3C2=O)cc1OC (centres undefined)	1.3%	-6.5	0.7%	1.1%	-0.6%	2.5%
O=C(O)CSc1nc2ccccc2c(=O)[nH]1	-1.1%	-5.0	0.1%	4.6%	11.4%	3.4%
COCCNC(=O)C1(C)CCN(C(=O)c2ccc3c(c2)C(C)(C)CCC3(C)C)C1 (centres undefined)	?	27.8	25.9µM*	-16.8%	-20.2%	/
Cc1cc(C)c(/C=C/c2onc(C)c2S(=O)(=O)N2CCC(C(=O)NCc3ccccc3Cl)CC2)c(C)c1	-27.4%	/	?	4.6%	2.9%	1.8%
O=C(COc1ccccc1C(=O)Nc1ccccc1)Nc1ccccc1F	?	/	15.8µM*	-0.9%	-2.3%	/
C=CCN=C1N[C@@H](c2ccccc2)C(C(=O)OC)=C(C)N1CCOC	-27.5%	-7.5	-23.3%	-12.6%	-15.8%	/
CCCCOC(=O)c1ccc(NC(=S)NC(=O)c2c(Cl)cnn2C)cc1	23.1µM*	1.5	16.4µM*	-6.9%	-10.7%	4.3%
CC(=O)O[C@H]1CC[C@@]2(C)C(CCC3C2CC[C@]2(C)OC(=O)CCC32)C1 (some centres undefined)	1.1%	37.2	-26.5%	-5.9%	1.4%	5.2%
CCOC(=O)c1[nH]c2c(c1-c1ccc(OC)cc1)C(=O)CC(c1ccc(OC)c(OC)c1)C2 (centres undefined)	?	/	?	-3.0%	9.0%	5.3%
C=C1CCC[C@]2(C)C[C@H]3OC(=O)C(CNC(C)CCCC(C)C)[C@H]3CC12 (some centres undefined)	?	-98.6*	20.6µM*	-45.8%	11.2µM*	/
CCOc1cc(C(=O)Nc2cccc3cccnc23)cc(OCC)c1OCC	?	/	-102.3%	-8.5%	-18.5%	-5.3%
O=C(OCC12CC3CC(CC(C3)C1)C2)c1ccc(NCc2cc(O)ccc2O)cc1	1.46µM*	-51.8*	0.731µM*	11.2µM*	?	/
CC1CC[C@@]2(C(=O)O)CCC3(C)C(=CCC4[C@]5(C)CC(O)C(O)[C@](C)(CO)C5C(O)C[C@@]43C)C2C1C (some centres undefined)	1.0%	/	0.4%	/	/	-11.3%[56.1 µM]
Cc1ccc2oc(C(=O)N(Cc3ccncc3)CC3CCCO3)c(C)c2c1 (centres undefined)	?	2.2	?	-37.6%	-4.8%	5.5%
COc1ccc(NC(=O)CSc2nnc3c(C)cc4ccccc4n23)cc1	10.3%	/	8.4%	9.9%	33.3%	7.0%
SMILES	DT40 TDP1 CPT	IL1B secr inh	TDP1 cell noCPT	HepG2 tox	TGFb SMAD3 inh	TDP1 block
CCCC#Cc1ccc2c(c1)O[C@@H](CN(C)Cc1ccc3c(c1)OCO3)[C@H](C)CN([C@@H](C)CO)S2(=O)=O	7.31µM*	-2.6	2.31µM*	-57.5%	?	/
Nc1c(N(Cc2ccccc2)C(=O)COc2ccc([N+](=O)[O-])cc2)c(=O)[nH]c(=O)n1Cc1ccccc1	5.8µM*	41.9	?	-19.1%	6.6%	/
COc1ccccc1Nc1nn2c(=O)c3ccc(C(=O)Nc4ccc(F)cc4)cc3nc2s1	2.59µM*	/	5.8µM*	-5.2%	1.2%	2.8%
CCOc1ccc2c(c1)c1nnc(SCC(=O)N3CCCCC3C)nc1n2C (centres undefined)	23.1µM*	-6.2	23.1µM*	-14.1%	-10.2%	-2.1%
CNC(=O)C1CCC(Cn2c(=O)c3sccc3n(CC(=O)Nc3cc(C)cc(C)c3)c2=O)CC1 (centres undefined)	?	/	10.3µM*	-0.5%	1.7%	9.7%
O=c1c2ccccc2nc2sc(Nc3ccc(F)cc3)nn12	/	/	/	2.4%	-4.7%	56.2µM*
COc1ccc2[nH]cc(/C=N/NS(=O)(=O)c3ccc(C)cc3)c2c1	14.6µM*	15.5	13µM*	-42.2%	?	/
CC1Sc2ccc(S(=O)(=O)CCC(=O)N3CCN(c4ccccc4F)CC3)cc2NC1=O (centres undefined)	-21.9%	10.1	-19.7%	-20.9%	?	6.9%
COc1ccc(Cl)cc1NC(=O)CN(C)C(C)C(=O)NC(=O)NC1CCCCC1 (centres undefined)	?	?	18.4µM*	-10.0%	?	-12.2%
COc1cccc(C(=O)NN2c3ccccc3CCc3ccccc32)c1	20.6µM*	9.5	10.3µM*	-6.4%	?	1.2%
CCOC(=O)Cn1nnnc1C(C(C)C)N(Cc1cc2c(C)cc(C)cc2[nH]c1=O)C1CCCC1 (centres undefined)	23.1µM*	?	20.6µM*	3.0%	11.3%	3.3%
CCN(CC)C(=O)Cn1c(=O)n(Cc2ccc(F)cc2)c(=O)c2sccc21	9.2µM*	4.2	?	-11.1%	-1.1%	/
Cc1ccc(Cn2c(=O)n(CC3CCC(C(=O)N4CCC(C)CC4)CC3)c(=O)c3sccc32)cc1 (centres undefined)	?	/	?	-4.7%	-25.0%	7.1%
NC(=O)NN=C1c2cc(S(=O)(=O)N3CCOCC3)ccc2-c2ccc(S(=O)(=O)N3CCOCC3)cc21	?	/	3.0%	-10.0%	-7.6%	1.9%
